The record followed here is ChEMBL document CHEMBL1157539, “Thousands of chemical starting points for antimalarial lead identification” (Nature, 2010).

Molecules are shown by their SMILES.

Holding throughout (type): functional
For assay [1], the system named is Plasmodium falciparum. The assay can be described thus: GSK_TCMDC: Inhibition of Plasmodium falciparum 3D7 in whole red blood cells, using parasite LDH activity as an index of growth. Test compounds present at 2uM.
Assay [2] deals with Plasmodium falciparum. The assay can be described thus: GSK_TCMDC: Inhibition of Plasmodium falciparum Dd2 in whole red blood cells, using parasite LDH activity as an index of growth. Test compounds present at 2uM.
Another assay concerns HepG2. The assay can be described thus: GSK_TCMDC: Percent inhibition of human HepG2 cell line. Test compounds present at 10uM.

One may read the Inhibition as the relative decrease from the control value, in per cent. High values mean a strong effect, low ones a weak effect.

Regarding `O=C(/C=C/c1ccc(Cl)c(Cl)c1)NCCCCCN1CCC(c2cn[nH]c2-c2ccccc2)CC1`, the Inhibition is recorded as 85% with Plasmodium falciparum [1], 0% in the assay with Plasmodium falciparum [2] and 28% in the assay with HepG2.
Take `CCC[C@@H]([C@@H](CC(C)C)C(=O)N[C@@H](CCCCNC(=O)c1cccc(OC)c1)C(=O)Nc1nccs1)N(O)C=O`: the figures for the Inhibition in the assay on Plasmodium falciparum [1], in the assay on Plasmodium falciparum [2] and in the assay on HepG2 were 100%, 99% and 5%, respectively.
The corresponding values for `CCOc1cc(C(=O)NC2CCN(Cc3ccccc3)CC2)ccc1-c1nc2cc(Cl)ccc2[nH]1` are 100%, 84% and 10%.
For `CCOC(=O)c1c(NC(=O)c2ccccc2)sc2c(O)c(CNC3CCCCC3)ccc12`, the results for the Inhibition in the assay with Plasmodium falciparum [1], with Plasmodium falciparum [2] and with HepG2 were 99%, 98% and 6%, respectively.
With `Cc1cccc(C(=O)Nc2ccnc(N(C)CCCN(C)Cc3cccc(C#N)c3)c2)c1.O=C(O)C(F)(F)F`, the figures for the Inhibition with Plasmodium falciparum [1], with Plasmodium falciparum [2] and in the assay on HepG2 were 92%, 12% and 1%, respectively.
In the case of `CC(C)n1ncc2c(C(=O)N3CCCC4CCCCC43)cc(C3CC3)nc21` (stereo not given), the Inhibition in the assay on Plasmodium falciparum [1] is listed as 99%; in the assay with Plasmodium falciparum [2] it was 92%; in the assay on HepG2 it was 7%.
On to `COc1ccc(-c2ccc(NC(=O)c3ccc(C#N)cc3)cc2)cc1CN1CCCC1.O=C(O)C(F)(F)F`, for which the values for the Inhibition in the assay on Plasmodium falciparum [1], in the assay on Plasmodium falciparum [2] and with HepG2 were 95%, 51% and 40%, respectively.
In the case of `CCc1ccc(CN2CCC(NC(=O)c3ccc(-c4ccccc4F)s3)CC2)cc1.O=C(O)C(F)(F)F`, the Inhibition in the assay with Plasmodium falciparum [1] was determined as 80%; with Plasmodium falciparum [2], 12%; with HepG2, 35%.
The corresponding values for `Cl.NC(=O)c1sc(-n2cnc3ccc(OCC4CCNCC4)cc32)cc1OCc1ccccc1C(F)(F)F` are 100%, 62% and 18%.
On to `Cl.Fc1cccc(COc2ccc(Nc3ncnc4sc(C#C[C@H]5CCCN5)cc34)cc2F)c1`, for which the Inhibition is 98% with Plasmodium falciparum [1], 17% in the assay with Plasmodium falciparum [2] and 13% with HepG2.
